Sampled rows, rich in hits. Any-hit rate of the full collection: about 18%.
CtBP-E1A inh: CtBP/E1A binding inhibition; AlphaScreen GST-E1A/His-CtBP binding, 1536-well; active compounds read low; 340,000 compounds, 0.49% hits; activity change, % (no concentration beside the values); in the data active means activity change below about -65%; inconclusive means mostly about -30% to -63%
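Steps: dispense buffer (Tris pH 8.0, NaCl 300 mM, TCEP 1 mM, BSA, Tween 20); add 5X protein mix (GST-E1A, His-CtBP, 125 nM each); pin 23 nL compound; 2 h at 37 °C, dark; add 5X beads (50 ug/mL); 1 h; read.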
Six1-Eya2 blk: Six1/Eya2 interaction inhibition | Q15475+O00167 | AlphaScreen GST-Six1/His-Eya2 binding, biochemical; active compounds read low | activity change, % (concentration not given with the values) | 360,000 compounds, 0.56% hits; in the data active means activity change below about -65%; inconclusive means mostly about -30% to -63%
Target sequence (O00167 whole entry, looked up): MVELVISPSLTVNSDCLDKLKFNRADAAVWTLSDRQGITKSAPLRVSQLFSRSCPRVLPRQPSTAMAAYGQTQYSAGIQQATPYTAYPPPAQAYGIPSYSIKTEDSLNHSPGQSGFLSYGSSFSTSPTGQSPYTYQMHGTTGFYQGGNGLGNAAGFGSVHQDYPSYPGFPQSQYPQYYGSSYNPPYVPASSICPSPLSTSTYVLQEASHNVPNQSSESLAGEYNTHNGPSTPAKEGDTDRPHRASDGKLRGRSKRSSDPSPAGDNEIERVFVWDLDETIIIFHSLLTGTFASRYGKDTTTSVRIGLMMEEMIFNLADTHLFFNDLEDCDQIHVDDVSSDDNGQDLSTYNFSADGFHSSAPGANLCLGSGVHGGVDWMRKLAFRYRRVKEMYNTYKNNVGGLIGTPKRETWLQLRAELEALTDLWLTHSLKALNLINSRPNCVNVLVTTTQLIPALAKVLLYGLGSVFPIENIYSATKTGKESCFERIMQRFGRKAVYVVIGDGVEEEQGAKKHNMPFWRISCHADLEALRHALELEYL
Target sequence (Q15475 whole entry, looked up): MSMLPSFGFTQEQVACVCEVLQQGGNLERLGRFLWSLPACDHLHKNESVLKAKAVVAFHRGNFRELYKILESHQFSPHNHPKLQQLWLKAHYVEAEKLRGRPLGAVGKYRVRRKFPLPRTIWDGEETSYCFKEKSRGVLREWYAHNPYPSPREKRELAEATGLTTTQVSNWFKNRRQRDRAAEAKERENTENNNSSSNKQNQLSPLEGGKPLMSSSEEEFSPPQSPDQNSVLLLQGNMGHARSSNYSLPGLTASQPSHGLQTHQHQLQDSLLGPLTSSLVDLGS
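Six1/Eya2 binding was read as AlphaScreen signal after compounds were pinned into GST-Six1 plus His-tagged Eya2 (5X stock 250/500 nM) in pH 8.0 Tris/NaCl/TCEP buffer, beads added, then incubated 1 h, 37 C, dark.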
TDP1 cell noCPT: qHTS for Inhibitors of human tyrosyl-DNA phosphodiesterase 1 (TDP1): qHTS in cells in absence of CPT; DT40 Tdp1-/- hTDP1 cells, no CPT, ATP luminescence, 48 h; Potency, µM (titrated, usually from 46.2 µM), inactives show top-dose activity change, negative = growth inhibition, most hits filed as inhibitors; 420,000 compounds, 15% hits; AID 686978, 2013; further: potency means the concentration at half of the fitted maximal effect; nearly all actives have a fitted effect of over 55% in size
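Chicken DT40 Tdp1-/- cells stably complemented with human TDP1 were seeded at 400 cells/well with DMSO in place of 20 nM camptothecin. After compound pinning, cells grew at least 48 hr at 37 °C; viability read by CellTiter-Glo luminescence.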
IL1B secr inh: blocks inflammasome-driven IL-1 beta release. AID 743279. activity change, % at 57.5 µM. THP-1 LPS/ATP IL-1B secretion, AlphaLISA, 16 h; active compounds read low. 360,000 compounds, 4.7% hits; in the data active means activity change below about -50%; inconclusive means mostly about -30% to -49%
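Secreted IL-1B measured by AlphaLISA bead assay after 16 h compound exposure of THP-1 cells; compounds (final up to 57.5 uM) added 1 h before LPS (250 ng/mL) and ATP (1.25 mM) stimulation; lower signal means less secretion.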
TDP1 inh: TDP1 (human) enzyme inhibition. 350,000 compounds, 0.28% hits. recombinant TDP1, AlphaScreen DNA substrate cleavage. Potency, µM (top dose mostly 130 µM), for the others: at the top dose activity change, negative = inhibition, usual class: inhibitors. Q9NUW8. AID 485290; further: potency means the concentration at half of the fitted maximal effect; nearly all actives have a fitted effect of over 40% in size
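Here, a 5' biotin and 3' phosphotyrosine-FITC DNA oligonucleotide reports Tdp1 activity: intact substrate bridges AlphaScreen beads, while cleavage leaves a 3' phosphate and drops signal. All incubations at room temperature.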
TDP1 cell CPT: DT40-hTDP1 cell growth loss with CPT; AID 686979; 420,000 compounds, 12% hits; Potency, µM (top dose mostly 46.2 µM), without a hit: at the top dose activity change, negative = growth inhibition, most hits filed as inhibitors; chicken DT40 Tdp1-/-;hTDP1 cells + 20 nM CPT, ATP luminescence, 48 h; further: potency means the concentration at half of the fitted maximal effect; nearly all actives have a fitted effect of over 55% in size
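Chicken DT40 Tdp1-/- cells stably complemented with human TDP1 were seeded at 400 cells/well in medium containing 20 nM camptothecin, exposed to pin-transferred compounds, and grown at 37 °C for at least 48 hr. Viability was read as ATP luminescence.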
Starred values were filed as active, the others as inactive; u = inconclusive; x = not tested or not shown; ! = not active in a repeat; [ ] = dose if it differs, or a comment. Unless noted, the call rests on the fitted dose curve; in most records, active means well fitted curve in the direction sought with a large enough effect; inconclusive means small, poorly fitted or top-dose-only effect, or another doubt; inactive means no such curve, though single readings can be large; an effect the other way counts as inactive or inconclusive. On the % scale 0 is the no-effect control and ±100 the full control effect.

SMILES	CtBP-E1A inh	Six1-Eya2 blk	TDP1 cell noCPT	IL1B secr inh	TDP1 inh	TDP1 cell CPT
Oc1ccccc1-c1nc(NCc2ccccc2)c2ccccc2n1	0.8	1.8	u	-10.3	x	6.6%
O=C(Oc1ccc2ccc(=O)oc2c1)c1cccs1	-1.7	u	-5.6%	13.7	-1.2%	3.2%
O=C(NCc1cccnc1)Nc1ccc(Cl)c(Cl)c1	x	0.7	u	-11.1	x	-27.8%
O=C(NCC(c1cccnc1)N1CCc2ccccc21)C(=O)Nc1ccccc1F (centres undefined)	x	x	u	x	0.0%	7.31µM*
O=C(Nc1ccccc1N1CCCCC1)c1ccc([N+](=O)[O-])o1	2.8	u	16.4µM*	u	10.7%	20.6µM*
C/C(Cl)=C/Cn1c(=O)c2c(nc(Br)n2Cc2ccccc2)n(C)c1=O	8.8	1.8	20.6µM*	-10.1	-5.3%	u
COc1ccc(-c2ccc(OC)c(C3C4C=CCC(C)C4C(=O)N3Cc3ccccc3)c2)cc1OC (centres undefined)	x	x	x	x	14.4%	x
O=C(COC(=O)Cn1cnc2ccccc21)Nc1ccc(Br)cc1	-7.8	9.3	10.1%	3.0	x	-5.7%
CC(=O)Oc1ccc(-c2csc(Nc3ccc(Cl)cn3)n2)cc1	-6.9	-2.0	u	-12.5	3.6%	u
O=[N+]([O-])c1cccc(-c2ccc(/C=N/NC(=S)Nc3ccccc3)o2)c1	-18.6	-22.2	-24.4%	3.5	11.1%	-14.4%
CCOC(=O)C1=CCC(c2ccccc2C)N(S(=O)(=O)c2ccc(C)cc2)C1 (centres undefined)	1.1	-6.6	14.6µM*	51.6	x	10.3µM*
COc1ccc(C(=O)c2ccc(OC)c(OC)c2)cc1OC	5.7	-1.0	u	-0.4	-2.9%	u
O=C1NC(=S)S/C1=C\c1ccc(SCc2ccco2)o1	-11.2	u	u	4.4	x	18.4µM*
CCCCCN(C(=O)CCC(=O)OCC(=O)N(C)C1CCCCC1)c1c(N)n(CCCC)c(=O)[nH]c1=O	-4.3	4.4	1.2%	7.7	-9.7%	-15.6%
C=C1c2cc3c(cc2NC(=S)N1Cc1ccccc1)OCO3	-10.1	-14.3	u	x	5.0%	16.4µM*
Cc1cccn2c(/C=N/OCc3cccc(F)c3)c(-c3ccc(Cl)cc3)nc12	4.9	-4.4	u	9.8	4.0%	u
Cc1c(C)c2ccc(OC(C)C(=O)NCCCn3ccnc3)c(C)c2oc1=O (centres undefined)	-4.3	-4.3	3.1%	-14.2	6.0%	-5.2%
CC(Oc1cccc(Cl)c1)C(=O)NNC(=O)c1cccnc1 (centres undefined)	9.0	0.0	11.5%	4.3	-0.1%	0.5%
COc1ccc(C(=O)Oc2cc(-c3ccc(OC)c(OC)c3)cc(=O)c3c(C)oc(C)c23)cc1	x	x	18.4µM*	x	8.6%	u
CCOc1ccccc1CNCc1ccc(C(=O)O)cc1	7.4	5.9	-10.9%	-4.2	0.0%	-1.9%
COc1cc(C)c(Cc2cnc(N)nc2N)cc1OC	x	x	13.3µM*	x	0.0%	u
CC(C)c1ccc(/C=C2\SC(=O)N(CC(=O)NC3CCS(=O)(=O)C3)C2=O)cc1 (centres undefined)	x	0.9	16.4µM*	-30.0	-6.1%	23.1µM*
CCC1CN(Cc2cn[nH]c2-c2ccc(F)cc2)Cc2cc(OC)ccc2O1 (centres undefined)	x	x	20.6µM*	x	x	u
COc1cc(CNC(=O)c2nc(Cn3nc(C)c(Br)c3C)no2)cc(OC)c1	-19.2	-8.8	u	-71.2*	3.8%	29.1µM*
Cc1c(C(=O)N2CCCCC2C)sc2nc3n(c(=O)c12)CCC3 (centres undefined)	-4.2	3.6	0.4%	11.2	-0.3%	-10.3%
SMILES	CtBP-E1A inh	Six1-Eya2 blk	TDP1 cell noCPT	IL1B secr inh	TDP1 inh	TDP1 cell CPT
COc1ccccc1NS(=O)(=O)c1cccc(C(=O)NCC(c2ccccc2OC)N2CCCC2)c1 (centres undefined)	4.7	-2.6	u	-5.0	-3.0%	u
O=C(NCCc1ccccc1)c1cnc2sc(N3CCOCC3)nn2c1=O	x	x	-9.0%	x	7.1%	-13.4%
N#Cc1cc2c(OCC(O)CN3CCN(C(c4ccccc4)c4ccccc4)CC3)cccc2[nH]1 (centres undefined)	x	x	5.62µM*	x	12.2%	8.9µM*
O=C(Cn1nnc(-c2ccc(Cl)cc2)n1)NC1CCS(=O)(=O)C1 (centres undefined)	1.9	3.6	16.1%	21.3	0.3%	4.8%
Cc1ccc(C(=O)Nc2nc(=O)n(C(=O)C3CC3)s2)cc1	14.0	9.1	16.4µM*	u	-1.1%	20.6µM*
CCCNC(=O)C1(C)CCCN(Cc2cccc3ccccc23)C1 (centres undefined)	15.7	0.3	u	-18.1	x	u
Cc1ccc(SC(C)C(=O)N2CCCC2)cc1 (centres undefined)	0.0	-2.0	-7.5%	-10.9	2.8%	-19.2%
COc1cc(OC)c(N(C)S(=O)(=O)c2cccc(C(=O)NCc3cccs3)c2)cc1Cl	1.0	-4.0	u	14.9	x	u
Cc1oc(-c2ccc(Cl)cc2)nc1CN1CCC(C(=O)NCc2ccco2)CC1	-0.4	-2.5	u	-21.2	1.0%	-23.3%
O=C(CN1CCN(c2ccc(Cl)cc2)CC1)Nc1cccc(F)c1	-2.3	0.0	u	-14.6	-2.0%	-27.7%
O=C(N/N=C/C(Br)=C\c1ccccc1)c1ccc2nc[nH]c2c1	-76.5*	-19.7	14.6µM*	-89.9*	2.7%	10.3µM*
CC(C)C1=CC(=Nc2ccc(S(N)(=O)=O)cc2)C=C(C(C)C)C1=O	-6.4	-12.9	23.1µM*	-56.9*	x	16.4µM*
Cc1cc(N2CCCC2=O)cc(C)c1S(=O)(=O)Nc1c(C)nn(C)c1C	2.6	-24.0	-24.4%	33.2	1.3%	-16.5%
CC(C)(C)c1ccc(C(=O)NCC(c2cccs2)S(=O)(=O)c2ccc(F)cc2)cc1 (centres undefined)	x	x	20.6µM*	x	-5.2%	18.4µM*
C/C(=N\NC(=O)Cn1cnc2ccccc21)c1cccs1	1.5	-7.4	-28.5%	-0.3	1.2%	-18.6%
Cc1ccc(-c2nc(C#N)c(NCc3ccco3)o2)cc1	-1.9	-10.8	u	-8.6	6.6%	-20.5%
Cc1c(CCC(=O)O)c(=O)oc2cc3occ(-c4ccc(Cl)cc4)c3cc12	-71.0*	u	-2.2%	-8.7	x	-2.7%
O=S(=O)(c1ccc2c(c1)CCCC2)N1CCN(c2nc(-c3cccs3)nc3ccccc23)CC1	x	x	u	x	2.4%	u
Cc1ccc(Cl)cc1N1CCN(C(=O)c2sc3nc4n(c(=O)c3c2C)CCC4)CC1	x	x	14.6µM*	x	2.6%	14.6µM*

Screening results: PubChem, National Center for Advancing Translational Sciences (NCATS)
